# RGS7-Gao reg = human RGS7-Galphao interaction regulation; binding response (% of control), % at 10 µM; actives 0.35% (n = 220,000); Multiplexed bead flow cytometry, RGS7-Galphao binding; actives lie on both sides; P09471; in the data active = binding response below about 49% or above about 150%; inconclusive = no clear call, values can overlap the other calls; inactive = in between;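 note: fluorescent Galphao held in activated GDP-AlF4 state binding bead-coupled RGS7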
# GSH fluor = GSH bead compound fluorescence profile; GSH beads flow cytometry, compound fluorescence 488/530 nm; hits give high values; fluorescence (KMESF) at 10 µM; actives 0.25% (n = 190,000); AID 1776; in the data active = fluorescence above about 89;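 note: glutathione beads carrying GST-tagged Bcl family fusion proteins plus one bare bead set; values are compound well signal with DMSO vehicle wells as background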
# RGS8-Gao reg = human RGS8-Galphao interaction regulation. AID 1423. P09471. multiplexed bead flow cytometry, RGS8-Galphao binding; actives lie on both sides. response (percent of control binding), % at 10 µM. actives 0.34% (n = 220,000); in the data active = response below about 60% or above about 140%; inactive = in between;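 note: Galphao activated as the GDP aluminium fluoride complex binding bead-coupled RGS8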
# RGS16-Gao = RGS16-Galphao interaction regulator (human); AID 1441; binding response (% of control), % at 10 µM; O15492+P09471; actives 0.38% (n = 220,000); bead-based flow cytometry RGS16-Galphao binding, fluorescence; actives lie on both sides; call rule not given here;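 note: Galphao activated by GDP with aluminum fluoride before binding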
# Target sequence (O15492 whole entry, looked up): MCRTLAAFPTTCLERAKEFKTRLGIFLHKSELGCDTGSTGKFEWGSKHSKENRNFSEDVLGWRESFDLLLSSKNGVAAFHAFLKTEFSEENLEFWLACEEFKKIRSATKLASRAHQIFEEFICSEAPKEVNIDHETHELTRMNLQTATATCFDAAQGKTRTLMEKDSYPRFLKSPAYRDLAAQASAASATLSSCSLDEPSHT
# Target sequence (P09471 whole entry, looked up): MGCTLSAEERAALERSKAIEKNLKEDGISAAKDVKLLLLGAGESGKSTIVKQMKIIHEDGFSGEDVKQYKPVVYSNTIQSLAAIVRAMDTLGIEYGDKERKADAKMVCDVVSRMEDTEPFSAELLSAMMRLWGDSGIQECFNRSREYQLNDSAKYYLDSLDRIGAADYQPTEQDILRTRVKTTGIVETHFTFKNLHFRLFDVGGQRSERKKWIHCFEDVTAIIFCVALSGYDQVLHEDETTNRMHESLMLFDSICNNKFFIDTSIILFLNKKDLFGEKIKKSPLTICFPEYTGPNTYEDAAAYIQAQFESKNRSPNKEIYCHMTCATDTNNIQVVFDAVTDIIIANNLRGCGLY
# Avidin bead fluor = compound fluoresces at 488/530 nm on avidin beads; compound fluorescence 488/530 nm, flow cytometry; hits give high values; fluorescence (KMESF) at 10 µM; actives 0.38% (n = 220,000); AID 1775; in the data active = fluorescence above about 47
# RGS4-Gao reg = modulates binding of RGS4 to human Galphao; binding response (% of control), % at 10 µM; Multiplexed bead flow cytometry; actives lie on both sides; actives 0.33% (n = 220,000); P09471; in the data active = binding response below about 49% or above about 150%; inactive = in between;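 note: fluorescent Galphao activated with aluminum fluoride binding bead-coupled RGS4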
# The depositor's hits bear a star; ? = inconclusive; . = no result given; [ ] = dose if it differs, or a comment. This is a sample that favours compounds with a hit; in the whole collection about 1.2% have one here.
SMILES,RGS7-Gao reg,GSH fluor,RGS8-Gao reg,RGS16-Gao,Avidin bead fluor,RGS4-Gao reg
CCn1c(CSc2nc3ccccc3s2)nnc1SCC(=O)c1ccc(O)c(O)c1,67,268*,76,65,4,68
CCCNC(=S)Nc1c(C)n(C)n(-c2ccccc2)c1=O,96,11,102,101,11,101
CC(=O)Nc1nonc1-c1nc2ccccc2n1CC1CC1,117,13,92,80,57*,101
CCNC(=S)NNC(=O)c1cc(-c2ccc(OC)cc2)nc2ccccc12,104,15,103,105,5,104
CC(=O)Oc1ccc2c(c1)Oc1cc(OC(C)=O)ccc1C21OC(=O)c2ccccc21,628*[activator],200*,165*[activator],888*[activator],399*,581*[activator]
O=C(OCC(=O)N1CCOCC1)c1ccc2c(c1)OCCO2,30*,12,42*,-154,1,32*
CCn1cc(C(=O)OCC(=O)NCc2ccccc2Cl)c(=O)c2ccc(C)nc21,103,15,103,108,10,99
COc1cc(C(=O)N2CCN(C(=O)CC(C)C)CC2)cc(OC)c1OC,131,28,97,101,120*,110
CCc1ccc(NC(=S)N2CCNC(=O)C2CC(=O)OC)cc1 (stereo not drawn),102,24,101,104,8,101
CCNC(=S)N(Cc1cccs1)Cc1cc2cc(OCC)ccc2[nH]c1=O,131,239*,100,143,41,126
O=C(Cn1cncn1)N/N=C/c1ccccc1O,?,.,91,83,6,88
Cc1nn(C)cc1/C=N/NC(=O)Cn1nnc(N)n1,?,.,97,98,8,98
Cn1c(SCC(=O)O)nnc1-c1ccc2ncccc2c1,?,.,95,95,6,96
O=C(CC(Nc1ccccc1)C(=O)O)c1ccccc1 (stereo not drawn),94,259*,99,96,7,101
CCOC(=O)C(c1ccccc1)C(Nc1ccccc1)c1ccccn1 (stereo not drawn),?,.,95,91,6,93
CCc1ccc(N2CC(C(=O)Nc3ccc(C)c(S(=O)(=O)N4CCOCC4)c3)CC2=O)cc1 (stereo not drawn),152*[activator],34,145*[activator],168,5,181*[activator]
Cc1cc(C)nc(NS(=O)(=O)c2ccc(NC(=S)NC(=O)CC(C)C)cc2)n1,194*[activator],20,108,270*[activator],118*,208*[activator]
Cc1ccc(-c2nnc(Nc3ccc4c(c3)nc(C)n4C)c3ccccc23)cc1,97,12,100,100,32,98
O=C(C1CCN(S(=O)(=O)c2cccnc2)CC1)N1CCN(C2CCCC2)CC1,120,29,102,111,71*,106
CCCCCCc1cc2cc(-c3nnc(-c4ccccc4O)o3)c(=O)oc2cc1O,109,26,100,111,26,111
CC(O)c1nc2ccc(C(=O)O)cc2[nH]1 (stereo not drawn),?,.,97,91,6,91
CCOc1ccccc1NC(=O)N1CCC(c2nc3ccccc3[nH]2)CC1,102,259*,102,101,7,104
CCOC(=O)N1CCN(c2cc(NCCO)c([N+](=O)[O-])c3nonc23)CC1,133,21,95,97,103*,84
COc1ccc(NC(=S)Nc2ccccc2)c(OC)c1,107,12,109,115,17,106
Cc1ccc(Cl)cc1NC(=O)Nc1cccs1,101,8,103,103,26,97
CCOC(=O)C1C(c2cccs2)NC(=O)N(C)C1(O)C(F)(F)F (stereo not drawn),107,10,98,94,59*,100
Cn1/c(=N/NC(=O)c2ccccc2F)sc2ccccc21,103,11,105,112,23,102
CCOc1ccc2nc(NC(=O)c3cccc(-c4cc5ccccc5oc4=O)c3)sc2c1,106,13,105,145,74*,115
CC(=O)Nc1ccc(S(=O)(=O)N2CCN(c3ccccn3)CC2)cc1,111,25,96,99,65*,98

# Compound activity from PubChem BioAssay.
